Screens as filed in PubChem BioAssay.
NSD2 inh – NSD2 histone methyltransferase inhibitors, primary screen, biochemical, AlphaScreen, single concentration, set 2; Histone-lysine N-methyltransferase NSD2 (Homo sapiens), O96028; NSD2 peptide methylation, 120 min; inhibition, % at 12.5 µM; actives 0.54% (n = 310,000); in the data active means inhibition above about 50%
Target sequence (O96028 whole entry, looked up): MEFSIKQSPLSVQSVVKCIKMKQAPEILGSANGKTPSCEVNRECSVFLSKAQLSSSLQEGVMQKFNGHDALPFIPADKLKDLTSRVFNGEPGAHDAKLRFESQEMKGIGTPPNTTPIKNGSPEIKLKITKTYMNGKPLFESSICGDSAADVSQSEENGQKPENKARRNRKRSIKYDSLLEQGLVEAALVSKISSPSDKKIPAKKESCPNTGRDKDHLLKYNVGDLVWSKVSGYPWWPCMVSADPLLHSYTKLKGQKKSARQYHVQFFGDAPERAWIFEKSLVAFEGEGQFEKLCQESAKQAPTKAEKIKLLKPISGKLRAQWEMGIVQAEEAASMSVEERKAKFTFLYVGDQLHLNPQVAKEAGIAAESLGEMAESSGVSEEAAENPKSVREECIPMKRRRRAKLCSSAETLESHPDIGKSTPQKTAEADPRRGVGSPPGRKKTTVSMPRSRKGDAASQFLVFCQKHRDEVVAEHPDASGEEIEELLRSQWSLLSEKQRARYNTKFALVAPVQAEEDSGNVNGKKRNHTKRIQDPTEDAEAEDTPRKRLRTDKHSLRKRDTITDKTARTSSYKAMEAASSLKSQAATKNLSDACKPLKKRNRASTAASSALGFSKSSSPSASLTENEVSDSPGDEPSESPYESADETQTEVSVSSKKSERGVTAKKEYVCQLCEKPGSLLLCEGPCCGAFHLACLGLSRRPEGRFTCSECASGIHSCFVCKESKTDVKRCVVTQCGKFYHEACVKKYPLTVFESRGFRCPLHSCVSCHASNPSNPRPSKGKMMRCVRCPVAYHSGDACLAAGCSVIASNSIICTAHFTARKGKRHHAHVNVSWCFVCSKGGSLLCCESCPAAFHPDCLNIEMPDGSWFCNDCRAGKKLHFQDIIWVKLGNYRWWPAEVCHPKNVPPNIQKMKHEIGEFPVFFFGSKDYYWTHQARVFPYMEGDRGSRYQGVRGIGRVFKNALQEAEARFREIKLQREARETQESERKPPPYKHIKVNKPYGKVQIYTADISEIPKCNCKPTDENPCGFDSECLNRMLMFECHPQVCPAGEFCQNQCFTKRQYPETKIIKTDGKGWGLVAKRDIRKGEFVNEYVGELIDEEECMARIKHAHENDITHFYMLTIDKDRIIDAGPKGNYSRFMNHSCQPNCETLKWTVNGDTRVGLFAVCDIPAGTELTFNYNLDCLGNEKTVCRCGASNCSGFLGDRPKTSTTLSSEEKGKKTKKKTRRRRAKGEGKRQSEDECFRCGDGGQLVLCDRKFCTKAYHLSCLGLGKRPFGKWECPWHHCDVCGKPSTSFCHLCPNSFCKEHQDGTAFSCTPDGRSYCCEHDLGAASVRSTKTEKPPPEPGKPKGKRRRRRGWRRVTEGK
V-ATPase pH – regulators of yeast V-ATPase proton pumping, primary screen, pHLuorin cytosolic pH fluorescence | S. cerevisiae | response, % at 10 µM | actives 0.37% (n = 350,000); in the data active means response mostly above about 7.3%, no sharp cut-off; inactive means mostly below about 5.4%; further: actives read high
Rce1 inh – yeast Rce1p protease inhibitors, primary screen, biochemical, fluorescence, cell-free homogeneous. yeast membranes, quenched prenylated peptide cleavage fluorescence. actives 0.27% (n = 290,000). CAAX prenyl protease 2 (Saccharomyces cerevisiae (strain ATCC 204508 / S288c)), Q03530. calls only;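 active means fall in fluorescence gain of 50% or more versus controls, with final raw signal at or below 3038400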;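 further: plate controls were neutral control wells for no effect and wells lacking membranes for full effect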
GC-B act – human GC-B receptor activators, primary screen, HEK293 GC-B cells, cGMP TR-FRET, EC30 CNP | AID 1920062, 2024 | 0% at EC30 CNP, 100% saturating CNP | actives 0.11% (n = 370,000) | activation, % at 10 µM;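 active means activation at 10 µM reaching about 35% in either raw or pattern-adjusted values, limit read from the data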
NPR1 activator – GC-A stimulated cGMP production enhancers – HEK293 GC-A cells, cGMP TR-FRET, EC30 ANP, primary screen. 0% at EC30 ANP, 100% saturating ANP. Atrial natriuretic peptide receptor 1 (Homo sapiens), P16066. activation, % at 10 µM. AID 1671463, 2021. actives 0.14% (n = 370,000); in the data active means activation above about 40%
Efflux pump mplx – inhibitors of Candida efflux pumps in yeast, primary screen, S. cerevisiae, Nile Red, multiplex; S. cerevisiae Candida pump triplex; inhibition, % at 10 µM; actives 0.44% (n = 330,000); AID 485275, 2010;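 active means plate passing quality check with inhibition over a set limit, or well fluorescence over plate mean plus 4 SD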;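 further: Nile Red retained in pooled yeast measured as flow cytometry median fluorescence; 0% = buffer negative control and 100% = Enniatin B positive control; higher means more Nile Red kept so more efflux inhibition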
Alpha artifact – AlphaScreen signal interference with preloaded methylated product, dose response, artefact control for NSD2 inhibitor project, biochemical, cherry-picked samples | AlphaScreen artifact counterscreen, preloaded methylated H4 peptide | actives 9.4% (n = 1,500) | shares compounds with NSD2 inh | AC35, µM (doses to about 10 µM), without a hit: at the highest dose activity change, negative = signal loss | AID 1053174, 2014; call rule not given here
* hit, by the source's call; i = inactive; nt = not tested or not shown. This is a sample that favours compounds with a hit; in the whole collection about 1.6% have one here.

SMILES | NSD2 inh | V-ATPase pH | Rce1 inh | GC-B act | NPR1 activator | Efflux pump mplx | Alpha artifact
O=C(NCC(c1ccccc1)c1ccccc1)[C@H](Cc1ccccc1)NC1(C(=O)NC2CCCCC2)CCOCC1 | nt | nt | nt | -21 | -18 | nt | nt
C=CC[n+]1c(/C=C2\C=Cc3cc(C)ccc3N2CC)ccc2ccccc21 | 46 | 0 | i | -2 | -27 | 0 | nt
COc1cc(NC(=O)c2[nH]c(C)c(C(C)=O)c2C)cc(OC)c1OC | 121* | -1 | i | -3 | 2 | 0 | -5%
O=C(Cc1ccccc1Cl)NC1(O)C(=O)c2ccccc2C1=O | 94* | -7 | i | 5 | 5 | 0 | 4%
COc1ccc(-c2c3c(nc4sc(C(=O)Nc5cc(C)on5)c(N)c24)CCC3)cc1 | 52* | -1 | i | -6 | 12 | 0 | 5%
N#Cc1c(N)n(-c2ccc(C(=O)O)cc2)c2nc3ccccc3nc12 | 74* | 0 | i | -4 | 2 | 0 | -6%
CCOC(=O)c1n[nH]c(=O)c2ccccc12 | -2 | 0 | i | 3 | 5 | 0 | nt
O=C(NCc1ccccc1)OCCN1C(=O)CCC12CCC(c1ccc(Cl)cc1)CC2 (stereo not given) | nt | nt | nt | -14 | -20 | nt | nt
Cn1c(=O)c2cc(S(=O)(=O)NC(Cc3ccccc3)C(=O)NCc3ccco3)ccc2n(C)c1=O (stereo not given) | nt | 6 | i | 5 | 1 | 0 | nt
COc1ccc(Cn2cc(CN3[C@H](CC(C)C)COc4cc(Br)ccc4S3(=O)=O)nn2)cc1 | nt | nt | nt | 7 | -2 | nt | nt
CC1=NN(c2ccc(S(=O)(=O)O)cc2Cl)C(=O)C1 | 71* | 1 | i | 7 | -3 | 0 | 0%
COCCCNC(=O)C[C@H]1C[C@@]2(C(=O)OC)C(=C[C@H](COCc3ccccc3)O[C@@H]2C)N(Cc2ccc(Cl)cc2Cl)C1=O | nt | nt | nt | 0 | -4 | nt | nt
COc1cc(OC)c(C(=O)OCC(=O)Nc2c(C)n(C)n(-c3ccccc3)c2=O)cc1OC | 0 | -2 | nt | -2 | 0 | 0 | nt
CC1CC(C)CN(C(=O)c2ccc3c(c2NCCO)C(=O)c2ccccc2C3=O)C1 (stereo not given) | 81* | 0 | i | -6 | -5 | 0 | 8.1µM*
Cc1ccc(NC(=S)N2CCC(NC(=O)c3cccc(F)c3)CC2)cc1 | 89* | -1 | i | -1 | -3 | 0 | 2%
Cc1ccc(S(=O)(=O)N2CCCCC2)cc1NC(=O)COc1ccccc1 | -1 | -5 | nt | 3 | -5 | 0 | nt
COc1ccc(CSc2nnc(SCC(=O)Nc3ccccc3-c3ccccc3)s2)cc1 | 17 | nt | nt | 3 | -2 | nt | nt
CC1=NN(c2ccc(C(=O)O)c(N)c2)C(=O)C1 | 130* | 1 | i | -2 | 1 | 0 | -6%
O=C(NC1=N[C@@]2(C=C3CCCCC3n3c(=O)n(-c4ccccc4)c(=O)n32)CN1Cc1ccccc1)c1ccccc1 (stereo not given in full) | nt | nt | nt | 6 | 6 | nt | nt
COC(=O)C1CN(Cc2ccccc2)CCS(=O)(=O)N1Cc1cn(Cc2ccc(C)cc2)nn1 (stereo not given) | nt | nt | nt | -1 | -1 | nt | nt
CCc1ccc(-n2cccc2/C=C2/C(=N)N3C(=NC2=O)SN=C3S(C)(=O)=O)cc1 | 89* | 0 | i | 4 | -12 | 0 | -10%
CCCCCOC(=O)c1c(N)n(CCOC)c2nc3ccccc3nc12 | 61* | 0 | i | 8 | 20 | 0 | 8%
CC(C)(C)c1ccc(-c2nnc(SCC(=O)c3ccc([N+](=O)[O-])cc3)n2-c2ccc(Cl)cc2)cc1 | -2 | nt | nt | 9 | 3 | nt | nt
CCOc1ccc(NC(=S)N2CCC(NC(=O)C3CCCCC3)CC2)cc1 | 57* | -3 | i | 0 | 2 | 0 | 3%
O=C1C(=O)C(Cl)=C(Cl)C(Cl)=C1Cl | 91* | nt | nt | nt | nt | nt | -12%
SMILES | NSD2 inh | V-ATPase pH | Rce1 inh | GC-B act | NPR1 activator | Efflux pump mplx | Alpha artifact
COc1ccc(CN(CC#Cc2ccc(C)cc2)C(N)=NC(=O)CCc2ccccc2)c(OC)c1 | nt | nt | nt | 7 | -3 | nt | nt
C=CCN1[C@H](CO)[C@H](c2ccccc2)[C@@H]1C#N | nt | nt | nt | 6 | 0 | nt | nt
CCCOc1ccc(C(C)=O)cc1CC(C(N)=O)C(N)=O | 135* | 0 | i | 1 | 1 | 0 | 2%
N#Cc1c(SCC(=O)Nc2ccc(C(F)(F)F)cc2)sc2c(O)cc(=O)[nH]c12 | nt | 2 | i | -2 | -2 | 0 | nt
CCOC(=O)C1CCN(C(=S)Nc2ccc(Cl)cc2C)CC1 | -2 | 0 | nt | 11 | -2 | 0 | nt
COc1cc(NCCCCC(C)N)c2nccc(C)c2c1 (stereo not given) | 129* | 3 | nt | 1 | 0 | nt | -11%
CCOC(=O)c1cnc(SC)nc1Oc1cccc(NS(=O)(=O)c2ccc(Cl)cc2)c1 | -3 | -1 | i | -1 | -4 | 0 | nt
CN(CC(=O)Nc1ccccc1Cl)C(=O)C1CCN(C(=O)c2ccc(Cl)cc2)CC1 | -1 | -3 | i | 1 | 3 | 0 | nt
COc1ccc2c(c1)Cc1sc(NC(C)=O)nc1-2 | 95* | 1 | i | 2 | -3 | 0 | -5%
N#C/C(=C\c1ccc(-c2ccc(C(=O)O)cc2)o1)C(=O)NCC1CCCO1 (stereo not given) | 54* | 4 | i | nt | nt | 0 | -4%
Cc1ccccc1NC(=O)Cn1nnc(-c2ccncc2)n1 | 4 | nt | nt | 2 | 2 | nt | nt
CSc1ccccc1C(=O)Nc1cc(C)cc(C)c1 | 2 | -3 | i | -7 | -4 | 0 | nt
Cc1nnc(N/N=C/c2c(Cl)cccc2Cl)n1N | 15 | -3 | i | 3 | -2 | 0 | nt
Cc1cc(/C=N/NC(=O)c2cccc(N(C)C)c2)c(C)n1-c1cc(C(=O)O)cc(C(=O)O)c1 | 55* | -2 | i | 2 | -5 | nt | -4%
CCN(c1ccccc1)S(=O)(=O)c1cc(NC(=O)CSc2nccc(=O)[nH]2)ccc1Cl | -2 | nt | nt | nt | nt | nt | nt
N#CCC(=O)c1sccc1-n1cccc1 | 92* | 0 | i | -3 | 3 | 0 | -5%
N#Cc1c(Cl)nc2c(c1C#N)CCCC2 | 61* | -3 | i | -8 | 7 | 0 | 1%
CCOC(=O)c1c(C#N)c(SCC(=O)Nc2ccc(OC)cc2)nc2c1CN(CC)CC2 | 70* | -1 | i | -1 | 2 | 0 | -3%
COc1ccc(Cc2nnc(NC(=O)C3CC(=O)N(c4ccc(OC)cc4)C3)s2)cc1 (stereo not given) | 73* | -1 | i | 6 | -1 | 1 | -2%
CC1CCCCC1N(C(=O)c1cc(C2CC2)on1)C1CCCCCC1 (stereo not given) | nt | nt | nt | -4 | -7 | nt | nt
Cn1c(=O)c(-c2ccccc2)nc2ccccc21 | 126* | -1 | i | -2 | 1 | 0 | 7%
